Measured values reported in PubChem BioAssay (Tox21).
Results filed as inconclusive are left out. Where a call stands in place of a potency, no number is given. Activity calls are given as the source filed them. Unless noted, the call rests on the fitted dose curve; in most records, active means well fitted curve in the direction sought with a large enough effect in the repeat runs; inconclusive means weak or mixed curves; inactive means no such curve, though single readings can be large; an effect the other way counts as inactive or inconclusive. Positions of bridges follow the written chain, without caps; N, C: chain ends. Residues, ends and D or L forms follow the SMILES beside them.

How the values were obtained:
[1] = qHTS assay to test for compound auto fluorescence at 535 nm (green) in HEK293 cells (AID 720680)
[2] = qHTS assay to test for compound auto fluorescence at 460 nm (blue) in HEK293 cell free culture (AID 720681)
Outline: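 Test compounds were pinned into cell-free culture medium (DMEM with 10% FBS) and fluorescence was read directly at Ex/Em 405/460 nm. Signals were expressed as fluorescence equivalents of triamterene, with DMSO vehicle as control.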

[3] = qHTS assay to test for compound auto fluorescence at 535 nm (green) in HEK293 cell free culture (AID 720682)
Outline: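 DMEM + 10% FBS, cell-free; cpd or DMSO pinned in; Ex485/Em535 read; output as fluorescein-equivalent signal.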

[4] = qHTS assay to test for compound auto fluorescence at 590 nm (red) in HEK293 cell free culture (AID 720683)
Outline: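 Tox21 10K library compounds were pinned into cell-free DMEM with 10% FBS and fluorescence was read at excitation 540 nm. Activity is expressed as Rose Bengal sodium equivalency.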

[5] = qHTS assay to test for compound auto fluorescence at 590 nm (red) in HepG2 cell free culture (AID 720684)
Outline: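 Measured in medium alone (MEM containing 10% FBS) following pintool addition of compound; emission at 590 nm with 540 nm excitation, referenced to Rose Bengal sodium.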

[6] = qHTS assay to test for compound auto fluorescence at 460 nm (blue) in HepG2 cell free culture (AID 720685)
Outline: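 Compound (23 nL) or DMSO pinned into cell-free MEM with 10% FBS; blue fluorescence read at 405/460 nm excitation/emission, expressed as auto-fluorescence equivalency to triamterene.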

[7] = qHTS assay to test for compound auto fluorescence at 535 nm (green) in HepG2 cell free culture (AID 720686)
[8] = qHTS assay to test for compound auto fluorescence at 460 nm (blue) in HepG2 cells (AID 720687)
Outline: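 Cells (2,000/well in MEM with 10% FBS) attached overnight at 37 C, then were exposed to compound or DMSO for 1 hr at 37 C, 5% CO2. Fluorescence read at Ex/Em 405/460 nm, expressed as triamterene-equivalent signal.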

[9] = target: Glucocorticoid receptor (Homo sapiens) (UniProt P04150); assay: qHTS assay to identify small molecule agonists of the glucocorticoid receptor (GR) signaling pathway (AID 720691; active means well fitted activation curve with a large enough effect in the signal ratio in the repeat runs, not every such curve was filed as active; the % refers to the signal ratio); settings: GR-bla HeLa, beta-lactamase reporter ratio, 18 h; activation: at 62.4 µM (top of the series)
Glucocorticoid receptor (Homo sapiens), sequence (P04150 whole entry, looked up): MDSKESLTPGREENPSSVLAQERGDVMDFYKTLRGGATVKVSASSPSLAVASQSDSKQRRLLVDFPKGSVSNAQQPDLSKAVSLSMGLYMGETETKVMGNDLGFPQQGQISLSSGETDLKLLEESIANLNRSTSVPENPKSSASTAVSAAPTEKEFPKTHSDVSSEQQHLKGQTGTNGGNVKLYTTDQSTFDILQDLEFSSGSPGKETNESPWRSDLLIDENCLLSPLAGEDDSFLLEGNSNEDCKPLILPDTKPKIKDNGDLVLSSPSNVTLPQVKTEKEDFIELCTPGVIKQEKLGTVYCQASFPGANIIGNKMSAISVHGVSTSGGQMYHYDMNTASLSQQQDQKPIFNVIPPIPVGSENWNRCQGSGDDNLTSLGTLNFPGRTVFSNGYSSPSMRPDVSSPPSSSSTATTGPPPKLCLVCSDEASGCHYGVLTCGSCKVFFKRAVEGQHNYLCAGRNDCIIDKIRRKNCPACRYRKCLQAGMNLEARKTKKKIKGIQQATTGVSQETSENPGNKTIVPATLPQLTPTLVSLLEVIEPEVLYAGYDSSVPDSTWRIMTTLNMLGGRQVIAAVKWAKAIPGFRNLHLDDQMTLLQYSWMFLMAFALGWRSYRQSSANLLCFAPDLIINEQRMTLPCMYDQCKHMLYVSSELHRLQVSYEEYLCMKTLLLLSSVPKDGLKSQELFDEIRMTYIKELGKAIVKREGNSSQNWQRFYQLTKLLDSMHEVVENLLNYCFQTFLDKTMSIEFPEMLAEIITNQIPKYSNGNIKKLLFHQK
Outline: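 Agonist mode in a HeLa line carrying a GRE-controlled beta-lactamase reporter. Compounds act for 18 h at 37 C before a 2 h room-temperature FRET substrate step and fluorescence reading.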

[10] = target: Glucocorticoid receptor (Homo sapiens) (UniProt P04150); assay: qHTS assay to identify small molecule antagonists of the glucocorticoid receptor (GR) signaling pathway (AID 720692; active means well fitted inhibition curve with a large enough effect in the signal ratio in the repeat runs, not every such curve was filed as active; the % refers to the signal ratio)
Outline: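 Cells plated, rested 4 h at 37 C/5% CO2; compounds in DMSO pin-transferred; dexamethasone added to 5 nM final; 18 h at 37 C; B/G FRET substrate added, 2 h room temperature; fluorescence measured.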

[11] = qHTS assay to identify small molecule antagonists of the glucocorticoid receptor (GR) signaling pathway - cell viability counter screen (AID 720693); further: nearly all actives have a fitted effect of over 55% in size
[12] = qHTS assay for identifying genotoxic compounds that show differential cytotoxicity against isogenic chicken DT40 cell lines with known DNA damage response pathways - wild type cell line (AID 743012); further: nearly all actives have a fitted effect of over 60% in size; further: potency means the concentration at half of the fitted maximal effect
Outline: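 Cells (DT40 wild type, 300/well) are treated with DMSO-dissolved compounds after a ~0.5 h pre-incubation and kept 40 h at 37 C/5% CO2. Viability is then measured by CellTiter-Glo luminescence following 30 min at room temperature.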

[13] = qHTS assay for identifying genotoxic compounds that show differential cytotoxicity against isogenic chicken DT40 cell lines with known DNA damage response pathways - Rev3 mutant cell line (AID 743014); further: nearly all actives have a fitted effect of over 55% in size; further: potency means the concentration at half of the fitted maximal effect
[14] = qHTS assay for identifying genotoxic compounds that show differential cytotoxicity against isogenic chicken DT40 cell lines with known DNA damage response pathways - Rad54/Ku70 mutant cell line (AID 743015); further: nearly all actives have a fitted effect of over 60% in size; further: potency means the concentration at half of the fitted maximal effect
[15] = qHTS assay to identify small molecule antagonists of the androgen receptor (AR) signaling pathway - cell viability counter screen (AID 743033; further: nearly all actives have a fitted effect of over 45% in size)
[16] = qHTS assay to identify small molecule antagonists of the androgen receptor (AR) signaling pathway using the MDA cell line - cell viability counter screen (AID 743041; further: nearly all actives have a fitted effect of over 45% in size)
Outline: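 Viability counter screen run alongside the AR antagonist reporter: cells seeded 5 h before compound, R1881 added, 16 h incubation at 37C without CO2, fluorescent CellTiter-Fluor signal quantified.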

Structure (SMILES) | Potency [1] | Potency [2] | Potency [3] | Potency [4] | Potency [5] | outcome [6] | Potency [7] | outcome [8] | Potency [9] | Potency [10] | Potency [11] | Potency [12] | Potency [13] | Potency [14] | Potency [15] | Potency [16]
CCCC(=O)Nc1c(I)cc(I)c(CC(CC)C(=O)O)c1I (stereo not drawn) | inactive | inactive | inactive | inactive | inactive | inactive | inactive | inactive | inactive | inactive | inactive | inactive | inactive | inactive | inactive | inactive
CC[C@H](CC[C@@H](C)[C@H]1CC[C@H]2[C@@H]3CC=C4C[C@@H](O)CC[C@]4(C)[C@H]3CC[C@]12C)C(C)C | inactive | inactive | inactive | inactive | inactive | inactive | inactive | inactive | inactive | inactive | inactive | inactive | inactive | inactive | inactive | inactive
CN(C(=O)CO)c1c(I)c(C(=O)NCC(O)CO)c(I)c(C(=O)NCC(O)CO)c1I (stereo not drawn) | inactive | inactive | inactive | inactive | inactive | inactive | inactive | inactive | inactive | inactive | inactive | inactive | inactive | inactive | inactive | inactive
CCCC(CCC)C(N)=O | inactive | inactive | inactive | inactive | inactive | inactive | inactive | inactive | inactive | inactive | inactive | inactive | inactive | inactive | inactive | inactive
O=C(O[C@H]1CN2CCC1CC2)N1CCc2ccccc2[C@@H]1c1ccccc1 | inactive | inactive | inactive | inactive | inactive | inactive | inactive | inactive | inactive | inactive | inactive | 11.9 µM (active) | 26.6 µM (active) | 26.6 µM (active) | inactive | inactive
CO[C@H]1O[C@@H]2O[C@@]3(C)CC[C@H]4[C@H](C)CC[C@@H]([C@H]1C)[C@@]24OO3 | inactive | inactive | inactive | inactive | inactive | inactive | inactive | inactive | inactive | inactive | inactive | 1.19 µM (active) | 1.68 µM (active) | 0.668 µM (active) | inactive | inactive
C[C@@H](O)[C@H]1C(=O)N2C(C(=O)[O-])=C(SC3Cn4cnc[n+]4C3)[C@H](C)[C@H]12 (stereo partly drawn) | inactive | inactive | inactive | inactive | inactive | inactive | inactive | inactive | inactive | inactive | inactive | inactive | inactive | inactive | inactive | inactive
Nc1nc(=O)n([C@@H]2CS[C@H](CO)O2)cc1F | inactive | inactive | inactive | inactive | inactive | inactive | inactive | inactive | inactive | inactive | inactive | inactive | inactive | inactive | inactive | inactive
NC[C@@H]1O[C@H](O[C@H]2[C@@H](O)[C@H](O[C@@H]3[C@@H](O)[C@H](N)C[C@H](N)[C@H]3O[C@H]3O[C@H](CO)[C@@H](O)[C@H](O)[C@H]3N)O[C@@H]2CO)[C@H](N)[C@@H](O)[C@@H]1O | inactive | inactive | inactive | inactive | inactive | inactive | inactive | inactive | inactive | inactive | inactive | inactive | inactive | inactive | inactive | inactive
CCN(CC)CCOC(=O)c1ccc(N)cc1Cl | inactive | inactive | inactive | inactive | inactive | inactive | inactive | inactive | inactive | inactive | inactive | inactive | inactive | inactive | inactive | inactive
O=C1O[C@H]2[C@H](O)[C@@H]1OC(O)[C@H]2O (stereo partly drawn) | inactive | inactive | inactive | inactive | inactive | inactive | inactive | inactive | inactive | inactive | inactive | inactive | inactive | inactive | inactive | inactive
NCCCC[C@H](NC(=O)[C@@H]1CCCN1C(=O)[C@@H]1CSSC[C@H](NC(=O)CNC(=O)CNC(=O)CN)C(=O)N[C@@H](Cc2ccc(O)cc2)C(=O)N[C@@H](Cc2ccccc2)C(=O)N[C@@H](CCC(N)=O)C(=O)N[C@@H](CC(N)=O)C(=O)N1)C(=O)NCC(N)=O (H-GGGCYFQNCPKG-NH2; disulfide 4-9) | inactive | inactive | inactive | inactive | inactive | inactive | inactive | inactive | inactive | inactive | inactive | inactive | inactive | inactive | inactive | inactive
CN=C(NC)NCc1ccccc1 | inactive | inactive | inactive | inactive | inactive | inactive | inactive | inactive | inactive | inactive | inactive | inactive | inactive | inactive | inactive | inactive
